FBW7 activator: activators of human E3 ligase FBW7; Q969H0; AlphaScreen FBW7–phospho-cyclin E peptide binding, activator screen; normalized activity (activation), % at 26.1 µM; 650,000 tested, 0.13% active; AID 1259310; in the data active = normalized activity above about 1.9%;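 note: purified mutant Fbw7 with reduced substrate affinity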
Target sequence (Q969H0 whole entry, looked up): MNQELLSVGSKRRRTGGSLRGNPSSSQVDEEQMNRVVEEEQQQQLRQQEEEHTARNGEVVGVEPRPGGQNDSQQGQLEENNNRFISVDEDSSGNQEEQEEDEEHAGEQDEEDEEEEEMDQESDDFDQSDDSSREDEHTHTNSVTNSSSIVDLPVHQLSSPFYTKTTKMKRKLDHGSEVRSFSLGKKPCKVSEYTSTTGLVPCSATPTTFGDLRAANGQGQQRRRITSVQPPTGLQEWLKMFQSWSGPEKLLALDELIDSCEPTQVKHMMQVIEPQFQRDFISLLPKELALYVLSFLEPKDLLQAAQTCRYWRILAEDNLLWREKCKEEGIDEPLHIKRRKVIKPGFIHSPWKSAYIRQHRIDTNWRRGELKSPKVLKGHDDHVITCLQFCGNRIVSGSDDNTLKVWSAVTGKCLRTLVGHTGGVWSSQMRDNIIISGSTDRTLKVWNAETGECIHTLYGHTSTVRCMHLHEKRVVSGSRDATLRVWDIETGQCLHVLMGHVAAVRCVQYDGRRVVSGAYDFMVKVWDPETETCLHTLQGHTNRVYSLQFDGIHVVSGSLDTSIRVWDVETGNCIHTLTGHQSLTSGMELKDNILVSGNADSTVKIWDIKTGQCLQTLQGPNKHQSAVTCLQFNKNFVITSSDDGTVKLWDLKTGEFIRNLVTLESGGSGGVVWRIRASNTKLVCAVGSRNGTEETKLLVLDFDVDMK
MITF inh: blocks human microphthalmia-associated transcription factor | AlphaScreen MITF homodimerization, bead proximity signal | inhibition, % at 2.6 µM | 650,000 tested, 0.91% active | AID 1259374; in the data active = inhibition above about 50%
GPR151 ag: activators of human GPR151; AID 1508602; Q8TDV0; PathHunter beta-arrestin GPR151 cells, luminescence; activation, % at 11.2 µM; 650,000 tested, 1% active; in the data active = activation above about 4.9%
TEAD-YAP inh: TEAD-YAP interaction inhibition; HEK-TIYL cells, TEAD-Gal4/YAP UAS-luciferase luminescence; inhibition, % at 9.12 µM; 640,000 tested, 1.4% active; in the data active = inhibition above about 32%
Hits are given with their value; 0 = inactive. Shown are actives, neighbours in structure and some others; about 3.4% of the full set was active somewhere.

SMILES | FBW7 activator | MITF inh | GPR151 ag | TEAD-YAP inh
COc1cccc(C(=O)Nc2ccc(Oc3cccc(Oc4ccc(NC(=O)c5cccc(OC)c5)cc4)c3)cc2)c1 | 0 | 0 | 0 | 0
COc1ccnc(N2CCC(N(Cc3cccnc3)C(=O)Nc3cccc(F)c3)CC2)n1 | 0 | 0 | 0 | 0
CCOC(=O)C1=NN(c2ccc(C)cc2)C2C(=O)N(c3ccccc3Cl)C(=O)C12 (stereo not drawn) | 0 | 0 | 0 | 0
O=C(Nc1ccc(Oc2ccccc2)cc1)c1cnc(N2CCOCC2)s1 | 0 | 0 | 0 | 0
COc1ccc2nc(SCC(=O)NCc3cccs3)c(C#N)cc2c1 | 0 | 0 | 0 | 0
COc1ccccc1/C=C/c1nc2ccccc2c(=O)o1 | 0 | 0 | 0 | 0
CCOc1ccc(NC(=O)C2=C(C)NC(=O)NC2c2ccccc2Cl)cc1 (stereo not drawn) | 0 | 0 | 0 | 33
O=C(NCCC12CC3CC(CC(C3)C1)C2)c1cc([N+](=O)[O-])ccc1Cl | 0 | 0 | 0 | 46.3
CCn1c2ccccc2c2cc(CN3CCN(Cc4ccc5c(c4)c4ccccc4n5CC)CC3)ccc21 | 0 | 0 | 0 | 0
CCOc1ccccc1C(=O)N/N=C/c1cc([N+](=O)[O-])cc(OC)c1O | 0 | 0 | 0 | 0
CCCc1ccc(C(=O)Nc2nc3ccccc3s2)cc1 | 0 | 0 | 0 | 38
COC(=O)N/N=C\c1c(C)nn(-c2ccccc2)c1Cl | 0 | 0 | 0 | 0
CCC(C)NC(=O)CCC(=O)N1CCOc2ccc(Cl)cc21 (stereo not drawn) | 0 | 0 | 0 | 0
O=C(Cc1csc(N2CCOCC2)n1)N/N=C/c1ccc(O)c(O)c1O | 0 | 66 | 0 | 0
COc1ccccc1N=c1scc(-c2ccc(OC)c(OC)c2)n1CCCO | 0 | 0 | 0 | 42
CCN(CC)C(=O)c1ccc(Oc2nnnn2-c2ccccc2)c(OC)c1 | 0 | 0 | 0 | 32
CCOC(=O)CC(NC(=O)CCCCCN1C(=O)c2ccccc2C1=O)c1ccccc1Cl (stereo not drawn) | 0 | 0 | 0 | 0
COc1cc(C)ccc1OCCCOc1ccccc1C(=O)O | 0 | 0 | 0 | 37
COCCNC(=O)c1ccc2c(c1)N=C(C)c1c(C)ccc(C)c1S2 | 0 | 0 | 0 | 74
COc1ccc(CCNC(=O)c2c[nH]c3ccc(S(=O)(=O)N4CCc5ccccc54)cc3c2=O)cc1OC | 0 | 0 | 0 | 35
c1cncc(CNc2nc(N3CCOCC3)nc3c2ncn3-c2ccsc2)c1 | 0 | 0 | 0 | 45.2
CC(=O)Nc1ccc(Nc2nc(-c3ccc(C(=O)NC4CC4)cc3)nc3c2ncn3-c2ccccc2)cc1 | 0 | 0 | 0 | 48.2
CN1C/C(=C\c2ccncc2)C(=O)/C(=C/c2ccncc2)C1 | 0 | 0 | 0 | 95.2
CCOC(=O)C1CCCn2c1nc1cc(-c3ccc(OC)cc3)sc1c2=O (stereo not drawn) | 0 | 0 | 0 | 51.6
Cc1nc(Nc2cccc(N(C)C)c2)nc(Nc2cccc(N(C)C)c2)c1[N+](=O)[O-] | 0 | 0 | 0 | 0
SMILES | FBW7 activator | MITF inh | GPR151 ag | TEAD-YAP inh
CC(=O)N1CCC(N(CCCOC(C)C)C(=S)Nc2ccc(Cl)c(C)c2)CC1 | 0 | 0 | 0 | 0
O=C1C(=O)N(CC2CCCO2)C(c2ccc(Cl)cc2)/C1=C(/O)c1ccccc1 (stereo not drawn) | 0 | 0 | 0 | 0
COc1ccc(NC(=O)NC2(C(=O)NCc3ccncc3)CCCCC2)cc1 | 0 | 0 | 0 | 0
Cc1ccc(CNC(=O)C2CCN(Cc3ccc(F)cc3)CC2)cc1 | 0 | 0 | 0 | 0
CSc1ccc(CN2CCN(C(=O)c3ccccc3F)CC2)cc1 | 0 | 0 | 0 | 0
Cc1ccc(C(Nc2cccc(C)n2)c2ccc3cccnc3c2O)cc1 (stereo not drawn) | 0 | 0 | 0 | 76
Cn1c(-c2ccccc2)cnc1NCc1ccc(F)cc1 | 0 | 0 | 0 | 0
Cc1nc(C)n(-c2ccc(Nc3ncc(Br)c(-c4cnn(C)c4)n3)cc2)n1 | 0 | 0 | 0 | 77
Cc1ccc2nc(NC(=O)c3cccc4ccccc34)sc2c1 | 0 | 0 | 0 | 37
C=CCOc1ccc(/C=C2\SC(=N)N(c3nccs3)C2=O)cc1OCC | 0 | 0 | 0 | 36
Cc1ccc(C2=Nn3c(C)nnc3SC2)cc1 | 0 | 0 | 0 | 0
N=C1c2c(sc3c2CCCC3)NC2CCCCCN12 (stereo not drawn) | 0 | 0 | 0 | 0
CCOc1ncccc1C(=O)Nc1ccc(N(CC)CC)c(Cl)c1 | 0 | 0 | 0 | 0
CCN(CC)c1ccc(/C=N\Nc2ncc(F)c(N3CCOCC3)n2)cc1 | 0 | 0 | 0 | 0
CCOC(=O)c1c(NC(=O)/C=C/C(N)=O)sc2c1CCCC2 | 0 | 0 | 0 | 43
O=C(c1ccc(C(=O)n2nnc3ccccc32)cc1)n1nnc2ccccc21 | 0 | 0 | 0 | 0
O=C(Nc1sc2c(c1C(=O)O)CCCC2)c1ccc(F)cc1 | 0 | 0 | 0 | 36
CCC(C(=O)N1CCC(O)(c2ccccn2)CC1)c1ccccc1 (stereo not drawn) | 0 | 0 | 0 | 0
O=C(NCCCO)c1nnc(-c2ccc3c(c2)OCO3)o1 | 0 | 0 | 0 | 0
O=C1NC(=O)N(Cc2ccco2)C(=O)/C1=C/c1ccc(N2CCOCC2)cc1 | 0 | 73 | 0 | 0
CCC1(O)CC2CN(CCc3c([nH]c4ccccc34)[C@@](C(=O)OC)(c3cc4c(cc3OC)N(C=O)C3[C@]45CCN4CC=C[C@@](CC)([C@@H](OC(C)=O)[C@]3(O)C(=O)OC)[C@H]45)C2)C1 (stereo partly drawn) | 0 | 0 | 0 | 69
O=C(Nc1nc2cc3c(cc2s1)OCO3)C1=COCCO1 | 0 | 0 | 0 | 52
O=C(Cn1ccc(C(F)(F)F)n1)N/N=C/c1ccc(O)c(O)c1O | 0 | 65 | 0 | 0
CCN(Cc1ccccc1)S(=O)(=O)c1cc(C(=O)Nc2ccc(Br)cc2)ccc1F | 0 | 0 | 0 | 50
CCn1c(C)c(CCC(=O)NCc2cccnc2)c(=O)n2nc(-c3ccccc3OC)cc12 | 0 | 0 | 0 | 0
SMILES | FBW7 activator | MITF inh | GPR151 ag | TEAD-YAP inh
Cc1ccc(C(=O)O)cc1NC(=O)Nc1ccc(F)cc1F | 0 | 0 | 0 | 0
O=C(O)C1C2CC=CC2c2cc(Cl)cc3c2N1CC1CC=CC31 (stereo not drawn) | 2.7 | 0 | 0 | 0
c1ccc(-n2cnc3c(NCCN4CCOCC4)nc(Nc4cnccn4)nc32)cc1 | 0 | 0 | 0 | 48
COc1ccc(CC(=O)Nc2cc(Nc3ccccc3-c3ncco3)c(C(F)(F)F)cn2)cc1 | 0 | 0 | 0 | 54
Cc1ccc(C)c(NC(=O)Cn2cnc3c(cnn3-c3cccc(C)c3C)c2=O)c1 | 0 | 0 | 0 | 0
CC(C)Cc1cc(C(=O)N2CCn3cnnc3C2)no1 | 0 | 0 | 0 | 0
COc1cccc(C(=O)Nc2ccc(O)c(C)c2)c1 | 0 | 0 | 0 | 84.0
CCN=c1scc(C)n1/N=C/c1ccc2c(c1)OCCO2 | 0 | 0 | 0 | 0
Nc1ncc(N=Nc2ccc(Cl)cc2)s1 | 0 | 0 | 0 | 0
Cc1c(Cc2ccc3c(c2)OCO3)sc(NC(=O)CCc2ccccc2)c1C(N)=O | 0 | 0 | 0 | 56
O=C(O)c1ccc2c(c1)C(=O)N(Nc1ccccc1[N+](=O)[O-])C2=O | 0 | 0 | 0 | 47.7
CC(C)COc1ccc(C2Nc3ccccc3C(=O)N2c2ccc(Cl)c(Cl)c2)cc1 (stereo not drawn) | 0 | 0 | 0 | 0
O=C(c1ccc2c(=O)n(-c3ccccc3)c(=S)[nH]c2c1)N1CCCCC1 | 0 | 0 | 0 | 42.9
O=C(Nc1nc(-c2ccc(S(=O)(=O)N3CCCCCC3)cc2)cs1)c1cccs1 | 0 | 0 | 0 | 0

Screening results deposited in PubChem BioAssay by The Scripps Research Institute Molecular Screening Center.
